Assay results as given in PubChem BioAssay (NCATS).
Values joined by “and” are separate entries in the source; they are usually repeats but may differ in a detail not shown here. Identical values can stand only once. Inconclusive results are not listed. A number with no mark means an inactive call. Active and inactive are the calls of the source. The call rests on the fitted dose curve; in most records, active means well fitted curve in the direction sought with a large enough effect; inconclusive means small, poorly fitted or top-dose-only effect, or another doubt; inactive means no such curve, though single readings can be large; an effect the other way counts as inactive or inconclusive.

How the values were obtained:
[1] = target: Cellular tumor antigen p53 (Homo sapiens) (UniProt P04637); assay: Primary qHTS for small molecule compounds that upregulate eGFP-tagged delta133p53alpha (in N-terminal) cells. (AID 2060322); conditions: NCI-H358 eGFP-delta133p53alpha fluorescence, 24 h; activation: stronger effect = higher value; further: nearly all actives have a fitted effect of over 75% in size;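 on activation: cells pre-induced with doxycycline then dosed without doxycycline; 0% = DMSO vehicle and 100% = reference activator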
Cellular tumor antigen p53 (Homo sapiens), sequence (P04637 whole entry, looked up): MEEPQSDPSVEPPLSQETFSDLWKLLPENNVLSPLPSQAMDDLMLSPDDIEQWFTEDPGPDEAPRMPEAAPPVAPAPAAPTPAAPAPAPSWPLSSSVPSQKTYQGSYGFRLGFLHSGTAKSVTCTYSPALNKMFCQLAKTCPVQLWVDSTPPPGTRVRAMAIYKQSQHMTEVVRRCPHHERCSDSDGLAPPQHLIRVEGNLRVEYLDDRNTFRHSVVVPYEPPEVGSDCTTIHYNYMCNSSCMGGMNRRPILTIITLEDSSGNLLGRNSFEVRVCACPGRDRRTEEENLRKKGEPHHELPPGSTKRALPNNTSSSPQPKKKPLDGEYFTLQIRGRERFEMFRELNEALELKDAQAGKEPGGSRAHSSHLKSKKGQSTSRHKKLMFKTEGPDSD
Procedure, shortened: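 NCI-H358 cells pre-induced 24 h with 10 ng/ml doxycycline for eGFP-delta133p53alpha, plated dox-free and exposed 24 h at 37C to titrated compounds. Fixed, Hoechst-stained; gated GFP peak intensity by laser scanning cytometry, normalized to DMSO (0%) and 57.5 uM 5-azacytidine (100%).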

[2] = BET inhibitor-based combinations targeting novel dependencies in MECOM-rearranged (r) AML: SET-2 cell line (AID 2202231); conditions: SET-2 AML cells viability, CellTiter-Glo luminescence, 48 h; viability: stronger effect = lower value, concentration not given here; further: nearly all actives have a fitted effect of over 35% in size;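 on viability: plate controls were DMSO treated cells for no effect and wells without cells for full effect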
Procedure, shortened: (§1)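 Luminescent ATP readout (CellTiter-Glo) after 48 hr drug exposure gives viability. Curves span 11 concentrations and are normalized to DMSO and empty wells. Activity is reported as area under the curve and its Z-transform within each cell line.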

[3] = BET inhibitor-based combinations targeting novel dependencies in MECOM-rearranged (r) AML: OCI-AML3 cell line (AID 2202232); conditions: CellTiter-Glo luminescence, 48 h; Potency: OCI-AML3 viability; series mostly up to 46 µM; further: nearly all actives have a fitted effect of over 35% in size
Procedure, shortened: as §1

[4] = BET inhibitor-based combinations targeting novel dependencies in MECOM-rearranged (r) AML: MV-4-11 cell line (AID 2202233); conditions: MV-4-11 AML viability, CellTiter-Glo luminescence, 48 h; series mostly up to 46 µM; further: nearly all actives have a fitted effect of over 45% in size
Procedure, shortened: (§2)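 Luminescent ATP readout (CellTiter-Glo, 15 min at room temperature) after 48 hr drug exposure gave viability. Dose-response curves, normalized to DMSO and empty-well controls, were summarized as area under the curve and its mean-centred Z-score.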

[5] = BET inhibitor-based combinations targeting novel dependencies in MECOM-rearranged (r) AML: HNT-34 cell line (AID 2202234); conditions: HNT-34 AML viability, CellTiter-Glo luminescence, 48 h; series mostly up to 46 µM; further: nearly all actives have a fitted effect of over 35% in size
Procedure, shortened: as §2

[6] = BET inhibitor-based combinations targeting novel dependencies in MECOM-rearranged (r) AML: UCSD-AML1 cell line (AID 2202235); conditions: UCSD-AML1 AML cells viability, CellTiter-Glo, 48 h; series mostly up to 46 µM; further: nearly all actives have a fitted effect of over 40% in size
Procedure, shortened: as §2

[7] = BET inhibitor-based combinations targeting novel dependencies in MECOM-rearranged (r) AML: AML-194 cell line (AID 2202237; further: nearly all actives have a fitted effect of over 40% in size); conditions: AML-194 (MECOM-r AML) viability, CellTiter-Glo, 48 h; series mostly up to 46 µM
Procedure, shortened: as §1

[8] = BET inhibitor-based combinations targeting novel dependencies in MECOM-rearranged (r) AML: AML-191 cell line (AID 2202236; further: nearly all actives have a fitted effect of over 35% in size); conditions: AML-191 viability, CellTiter-Glo luminescence, 48 h; series mostly up to 46 µM
Procedure, shortened: as §1
Potency means the concentration at half of the fitted maximal effect.

## COc1cc(C[C@@H](CO)[C@H](CO)Cc2ccc(O)c(OC)c2)ccc1O
[1]
  activation: -3.34%
[2]
  viability: 120%
[3]
  Potency: inactive
[4]
  Potency: inactive
[5]
  Potency: inactive
[6]
  Potency: inactive
[7]
  Potency: inactive

## S=c1nc[nH]c2nc[nH]c12
[1]
  activation: -18.4% and 17.9%
[2]
  Potency: 2.63 µM (active)
[3]
  Potency: 1.86 µM (active)
[4]
  Potency: 0.417 µM (active)
[5]
  Potency: 16.6 µM (active)
[6]
  Potency: 3.72 µM (active)
[7]
  Potency: 0.59 µM (active)

## CC(C)Oc1cc(Nc2nc(N[C@@H](C)c3ccc(F)cn3)ncc2Cl)[nH]n1
[1]
  Potency: 24.3 µM (active)
[2]
  Potency: 18.6 µM (active)
[3]
  Potency: 16.6 µM (active)
[4]
  Potency: 0.0934 µM (active)
[5]
  Potency: 16.6 µM (active)
[8]
  Potency: 0.417 µM (active)

## OC(Cn1cncn1)(Cn1cncn1)c1ccc(F)cc1F
[1]
  activation: 6.21% and 14.6%
[2]
  viability: 116%
[3]
  Potency: inactive
[4]
  Potency: inactive
[5]
  Potency: inactive
[6]
  Potency: inactive
[8]
  Potency: inactive
[7]
  Potency: inactive

## Cc1ccc(S(=O)(=O)OCC(=O)Nc2ccc(C(=O)O)c(O)c2)cc1
[1]
  activation: 22.5%
[2]
  viability: 117%
[3]
  Potency: inactive
[4]
  Potency: inactive
[5]
  Potency: inactive
[6]
  Potency: inactive
[7]
  Potency: inactive

## C[C@]12CC[C@@H]3c4ccc(O)cc4CC[C@H]3[C@H]1[C@@H](O)[C@@H](O)[C@H]2O
[1]
  activation: 9.46%
[2]
  viability: 104%
[3]
  Potency: inactive
[4]
  Potency: inactive
[5]
  Potency: inactive
[6]
  Potency: inactive
[7]
  Potency: inactive

## CN(CC(=O)N(Cc1ccc(C2CCCCC2)cc1)c1ccc(C(=O)O)c(O)c1)S(=O)(=O)c1c(F)c(F)c(F)c(F)c1F
[1]
  activation: 37.6%
[2]
  viability: 114%
[3]
  Potency: 9.34 µM (active)
[4]
  Potency: 6.61 µM (active)
[5]
  Potency: 6.61 µM (active)
[6]
  Potency: inactive
[8]
  Potency: 26.3 µM (active)
[7]
  Potency: inactive
